Molecules are shown by their SMILES. Where “and” joins values, the source holds several entries; their conditions need not be identical. Equal values may be shown once. Results filed as inconclusive are left out. A call without a number means that no potency is given here. Calls of active or inactive are those of the source. Unless noted, calls come from the whole dose curve; as a rule, active = well fitted inhibition curve with a large enough effect; inconclusive = small, poorly fitted or top-dose-only effect; inactive = flat fitted curve, though single readings scatter. Where a SMILES comes first, the peptide text is derived from it. [ ]: non-standard residue; d: D form.
Potency is the fitted concentration of half-maximal effect.

Chain of Phospholipid hydroperoxide glutathione peroxidase GPX4 (Homo sapiens) (P36969 whole entry, looked up): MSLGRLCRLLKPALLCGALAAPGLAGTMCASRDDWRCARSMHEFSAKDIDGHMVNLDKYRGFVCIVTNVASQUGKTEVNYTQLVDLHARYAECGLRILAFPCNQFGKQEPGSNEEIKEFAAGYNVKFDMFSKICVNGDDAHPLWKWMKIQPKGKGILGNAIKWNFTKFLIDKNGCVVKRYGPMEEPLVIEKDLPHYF
Chain of Glutathione peroxidase 1 (Homo sapiens) (P07203 whole entry, looked up): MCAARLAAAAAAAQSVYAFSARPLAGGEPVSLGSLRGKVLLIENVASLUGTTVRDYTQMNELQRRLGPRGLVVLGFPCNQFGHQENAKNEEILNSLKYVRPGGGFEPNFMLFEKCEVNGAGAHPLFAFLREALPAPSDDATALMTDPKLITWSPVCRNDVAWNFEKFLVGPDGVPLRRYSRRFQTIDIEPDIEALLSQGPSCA

System in the first test: not listed separately
Kind of test: NCATS anti-infectives library activity on the primary C. elegans qHTS viability assay (AID 1745855; calls by dose curve). The conditions noted are these: C. elegans worm area imaging, day 7; series mostly up to 41.8 µM. An outline of the steps: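 Viability read-out is GFP fluorescence of PE254-GFP-FLuc C. elegans, measured by laser cytometry (488 nm) at day 0, 3 and 7. Ten L1 worms per well were incubated 7 days at 21 °C with compounds and bacterial capsules in S medium.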
Background: In qHTS, concentration-response curves come from the screen itself.
In the case of `COc1ccnc2[nH]cc(C(=O)C(=O)N3CCN(C(=O)c4ccccc4)C[C@H]3C)c12`, the Potency entry was “inactive”. The same measure, in the same setting: next, `CC(=O)N1c2ccc(-c3ccc(C(=O)O)cc3)cc2[C@H](Nc2ccc(Cl)cc2)C[C@@H]1C`: 23 µM (active). In the case of `Cc1c(-c2cnccn2)ssc1=S`, the Potency result is “inactive”.

For a further test, the target named is Glutathione peroxidase 1 (Homo sapiens) (UniProt P07203). Put plainly: Primary qHTS Assay for Inhibitors of Recombinant Selenoprotein Glutathione Peroxidase 1 (GPX1) (AID 1845191). Note: nearly all actives have a fitted effect of over 65% in size. The conditions noted are these: recombinant GPX1, GR-coupled NADPH fluorescence, 15 min; series mostly up to 48.8 µM. In short, it runs like this:
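GR-coupled assay: compounds preincubated 30 min at room temperature with GPX1, then reaction started with CHP; final 10 nM GPX1, 1 mM GSH, 0.5 mM CHP, 0.5 mM NADPH, 100 nM GR, 0.01% BSA, pH 7.5 Tris buffer. NADPH fluorescence (340/450 nm) read at 0 and 15 min.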
Take `O=C(O)c1ccc(O)c2ncccc12`: the Potency entry is “inactive”. Still for that read-out and setting: next, `CC(C)C[C@@H]1NC(=O)[C@@H](C(C)C)NC(=O)[C@@H]2CCCN2C(=O)[C@@H](CC(=O)O)NC(=O)[C@@H](Cc2c[nH]c3ccccc23)NC1=O` (cyclo(L[dW][dD]P[dV])): “inactive”. On the same count and under the same terms, the result for `O=C(/C=C/c1cccnc1)NCCCCC1CCN(C(=O)c2ccccc2)CC1` reads “inactive”.

`CC(/C=C1\SC(=S)N(CC(=O)O)C1=O)=C\c1ccccc1`: the Potency was 7.28 µM (active) and 3.21 µM (active). The same measure, in the same setting: next, `Cn1cc(/C=C/C(=O)c2cccc(F)c2)cc1/C=C/C(=O)NO`: “inactive”; `COc1ccnc2[nH]cc(C(=O)C(=O)N3CCN(C(=O)c4ccccc4)C[C@H]3C)c12`: “inactive”; `COc1ccc(-n2cnc3cc(C(=O)N4CCCCC4)ccc32)cc1`: “inactive”.

Turning to `CCC1CCCCN1C(=O)n1ncc(C(O)(c2ccccc2)c2ccccc2)n1` (stereo not drawn), the Potency result was “inactive”. `O=C1OC(COc2ccccc2[N+](=O)[O-])CC1Cc1ccccc1` (stereo not drawn): the Potency entry was “inactive”. Still for that read-out and setting: the result for `C[C@H]1CC2[C@@H]3CCC4=CC(=O)C=C[C@]4(C)[C@@]3(F)[C@@H](O)C[C@]2(C)[C@@]1(O)C(=O)CO` (stereo partly drawn) reads “inactive”. On the same count and under the same terms, next, `CN(Cc1ccccc1)C(=O)c1ccc(S(=O)(=O)Nc2ccccc2)cc1`: “inactive”; `Cc1c(CN2CCN(C(=O)[C@H](C)O)CC2)sc2c(N3CCOCC3)nc(-c3cnc(N)nc3)nc12`: “inactive”; `Cc1cc(C)c(S(=O)(=O)N(CCc2cccc(Br)c2)Cc2ccc(-c3cccc(S(C)(=O)=O)c3)cc2)c(C)c1`: “inactive”. On to `CN(CCOc1ccc(C[C@H](Nc2ccccc2C(=O)c2ccccc2)C(=O)O)cc1)c1ccccn1`, for which the Potency entry is “inactive”. Regarding `CC(=O)N1c2ccc(-c3ccc(C(=O)O)cc3)cc2[C@H](Nc2ccc(Cl)cc2)C[C@@H]1C`, the Potency entry was “inactive”. The same measure, in the same setting: next, `Cc1ccc(-n2c(C)cc(-c3nnc4n3CCCCC4)c2C)cc1`: “inactive”; `COc1nc(N)nc2c1ncn2C1OC(CO)C(O)C1O` (stereo not drawn): “inactive”; `C/C(=N\NC(=O)c1cccc(S(=O)(=O)N2CCOCC2)c1)c1cc(Cl)ccc1O`: “inactive”. On to `Cn1cc(/C=C2\C(=O)Nc3cccnc32)c2ccccc21`, for which the Potency entry was “inactive”.

As to `C[C@@H]1CC(=O)Nc2cccc(-c3cnn(C(C)(C)C)c3)c2N1`, the Potency entry was “inactive”. Regarding `O=C(CCCc1ccc2cccnc2n1)NCc1cc(-c2ccc(F)c(C(F)(F)F)c2)no1`, the Potency result is “inactive”. Regarding `Cc1cccc(/C=N/Nc2cc(N3CCOCC3)nc(OCCc3ccccn3)n2)c1`, the Potency entry was “inactive”. Still for that read-out and setting: the result for `NS(=O)(=O)c1ccc(Cc2c(-c3cccc(-c4ccccc4)c3)nn(-c3nc(C(=O)O)cs3)c2CC2CC2)cc1` reads “inactive”.

Take `C[C@H]1[C@H](C)CC[C@]2(C(=O)O)CC[C@]3(C)C(=CC[C@@H]4[C@@]5(C)CC[C@H](O)C(C)(C)[C@@H]5CC[C@]43C)[C@H]12`: the Potency result was “inactive”. On the same count and under the same terms, the result for `COc1ccc([C@@H](O)[C@@H](C)Oc2ccc([C@H]3O[C@H](c4ccc(O[C@H](C)[C@H](O)c5ccc(OC)c(OC)c5)c(OC)c4)[C@H](C)[C@H]3C)cc2OC)cc1OC` reads “inactive”; that for `COc1cc2nccc(Oc3ccc(NC(=O)c4cn(C(C)C)c(=O)n(-c5ccc(F)cc5)c4=O)cc3F)c2cc1OC`, “inactive”. The same measure, in the same setting: next, `C[C@H](NC(=O)CCC(F)(F)F)C(=O)N[C@@H]1C(=O)N(CCO)c2ncccc2-c2ccccc21`: “inactive”; `C[C@H](CCC(=O)O)[C@H]1CC[C@H]2[C@@H]3[C@@H](O)C[C@@H]4C[C@H](O)CC[C@]4(C)[C@H]3CC[C@]12C`: “inactive”; `Clc1cccc(-c2ccc(-c3nnc(CCCc4ccc5cccnc5n4)o3)cc2)c1`: “inactive”. As to `C=C1CCC2[C@](C)(CO)C(O)CC[C@]2(C)C1C/C=C1/C(=O)OCC1O` (stereo partly drawn), the Potency entry was “inactive”. On the same count and under the same terms, the result for `Cc1c(-c2cnccn2)ssc1=S` reads “inactive”.

On to `CC1(C(=O)O)CCC2(C)CCC3(C)C(=CC(=O)C4C5(C)CCC(OC6OC(C(=O)O)C(O)C(O)C6OC6OC(C(=O)O)C(O)C(O)C6O)C(C)(C)C5CCC43C)C2C1` (stereo not drawn), for which the Potency result was “inactive”.

Another test has as its target Phospholipid hydroperoxide glutathione peroxidase GPX4 (Homo sapiens) (UniProt P36969). Kind of test: Primary qHTS Assay for Inhibitors of Recombinant Selenoprotein Glutathione Peroxidase 4 (GPX4) (AID 1845192). Note: nearly all actives have a fitted effect of over 65% in size. The conditions noted are these: recombinant GPX4, GR-coupled NADPH fluorescence, 15 min; series mostly up to 50 µM. In short, it runs like this: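 GR-coupled assay: recombinant GPX4 preincubated 30 min with compound at room temperature; final 200 nM GPX4, 1 mM GSH, 0.5 mM cumene hydroperoxide, 0.5 mM NADPH, 100 nM GR, 0.01% BSA, pH 7.5 Tris. NADPH fluorescence (340/450 nm) read at 0 and 15 min.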
`O=C(O)c1ccc(O)c2ncccc12`: the Potency entry is “inactive”. As to `CC(C)C[C@@H]1NC(=O)[C@@H](C(C)C)NC(=O)[C@@H]2CCCN2C(=O)[C@@H](CC(=O)O)NC(=O)[C@@H](Cc2c[nH]c3ccccc23)NC1=O` (cyclo(L[dW][dD]P[dV])), the Potency entry is “inactive”. As for `O=C(/C=C/c1cccnc1)NCCCCC1CCN(C(=O)c2ccccc2)CC1`, the Potency result was “inactive”. As to `CC(/C=C1\SC(=S)N(CC(=O)O)C1=O)=C\c1ccccc1`, the Potency is 12.8 µM (active) and 12.6 µM (active). The same measure, in the same setting: next, `COc1ccnc2[nH]cc(C(=O)C(=O)N3CCN(C(=O)c4ccccc4)C[C@H]3C)c12`: “inactive”; `COc1ccc(-n2cnc3cc(C(=O)N4CCCCC4)ccc32)cc1`: “inactive”; `CCC1CCCCN1C(=O)n1ncc(C(O)(c2ccccc2)c2ccccc2)n1` (stereo not drawn): “inactive”. In the case of `O=C1OC(COc2ccccc2[N+](=O)[O-])CC1Cc1ccccc1` (stereo not drawn), the Potency entry is “inactive”. Still for that read-out and setting: the result for `O=C(/C=C/c1ccc2ccc(C(F)(F)F)cc2n1)c1ccncc1` reads “inactive”; that for `C[C@H]1CC2[C@@H]3CCC4=CC(=O)C=C[C@]4(C)[C@@]3(F)[C@@H](O)C[C@]2(C)[C@@]1(O)C(=O)CO` (stereo partly drawn), “inactive”.

Turning to `CN(Cc1ccccc1)C(=O)c1ccc(S(=O)(=O)Nc2ccccc2)cc1`, the Potency result was “inactive”. Same read-out and setting: next, `Cc1cc(C)c(S(=O)(=O)N(CCc2cccc(Br)c2)Cc2ccc(-c3cccc(S(C)(=O)=O)c3)cc2)c(C)c1`: “inactive”. On the same count and under the same terms, the result for `Cc1ccc(-n2c(C)cc(-c3nnc4n3CCCCC4)c2C)cc1` reads “inactive”. Still for that read-out and setting: the result for `COc1nc(N)nc2c1ncn2C1OC(CO)C(O)C1O` (stereo not drawn) reads “inactive”; that for `C/C(=N\NC(=O)c1cccc(S(=O)(=O)N2CCOCC2)c1)c1cc(Cl)ccc1O`, “inactive”; that for `CNc1nc(-c2ccc3c(N)n[nH]c3c2)cc(N2C[C@@H](C(=O)NC3CCCCC3)CC[C@H]2C)n1`, “inactive”. As to `Cn1cc(/C=C2\C(=O)Nc3cccnc32)c2ccccc21`, the Potency entry was “inactive”. On the same count and under the same terms, next, `C[C@@H]1CC(=O)Nc2cccc(-c3cnn(C(C)(C)C)c3)c2N1`: “inactive”. Still for that read-out and setting: next, `O=C(CCCc1ccc2cccnc2n1)NCc1cc(-c2ccc(F)c(C(F)(F)F)c2)no1`: “inactive”; `Cc1cccc(/C=N/Nc2cc(N3CCOCC3)nc(OCCc3ccccn3)n2)c1`: “inactive”; `NS(=O)(=O)c1ccc(Cc2c(-c3cccc(-c4ccccc4)c3)nn(-c3nc(C(=O)O)cs3)c2CC2CC2)cc1`: 6.4 µM (active). On the same count and under the same terms, the result for `C[C@H]1[C@H](C)CC[C@]2(C(=O)O)CC[C@]3(C)C(=CC[C@@H]4[C@@]5(C)CC[C@H](O)C(C)(C)[C@@H]5CC[C@]43C)[C@H]12` reads “inactive”; that for `COc1ccc([C@@H](O)[C@@H](C)Oc2ccc([C@H]3O[C@H](c4ccc(O[C@H](C)[C@H](O)c5ccc(OC)c(OC)c5)c(OC)c4)[C@H](C)[C@H]3C)cc2OC)cc1OC`, “inactive”. Take `CN(C)C[C@@H]1CCn2cc(c3ccccc32)C2=C(C(=O)NC2=O)c2cn(c3ccccc23)CCO1`: the Potency entry was “inactive”. On the same count and under the same terms, the result for `COc1cc2nccc(Oc3ccc(NC(=O)c4cn(C(C)C)c(=O)n(-c5ccc(F)cc5)c4=O)cc3F)c2cc1OC` reads “inactive”; that for `C[C@H](NC(=O)CCC(F)(F)F)C(=O)N[C@@H]1C(=O)N(CCO)c2ncccc2-c2ccccc21`, “inactive”; that for `C[C@H](CCC(=O)O)[C@H]1CC[C@H]2[C@@H]3[C@@H](O)C[C@@H]4C[C@H](O)CC[C@]4(C)[C@H]3CC[C@]12C`, “inactive”.

`CC1(C(=O)O)CCC2(C)CCC3(C)C(=CC(=O)C4C5(C)CCC(OC6OC(C(=O)O)C(O)C(O)C6OC6OC(C(=O)O)C(O)C(O)C6O)C(C)(C)C5CCC43C)C2C1` (stereo not drawn): the Potency result was “inactive”.

(Values after PubChem BioAssay (NCATS).)
